High-throughput results (PubChem)
Most compounds without a hit are left out; they make up all but 5.5% or so of the library.
Six1-Eya2 inh: inhibitors of human Six1/Eya2 interaction. AlphaScreen GST-Six1/His-Eya2 binding, biochemical; stronger effect = lower value. activity change, % (no concentration beside the values). 0.56% of 360,000 active. AID 651725; in the data active means activity change below about -65%; inconclusive means mostly about -30% to -63%; further: on the % scale 0 is the no-effect control and ±100 the full control effect
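Homogeneous AlphaScreen proximity assay pairing GST-Six1 with His-tagged Eya2 (added as 5X mix: 250 nM and 500 nM) in 50 mM Tris pH 8.0, 300 mM NaCl, 1 mM TCEP. Glutathione donor and nickel acceptor beads; 1 h, 37 °C, dark.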
Gal4-VP16 FLuc: Gal4-VP16 reporter inhibition counter-screen | Drosophila S2 Gal4-VP16 UAS-luciferase, luminescence, 20 h | Potency, µM (titrated, usually from 53.6 µM), for the others: at the top dose activity, negative = inhibition, hits mostly inhibitors | 3.5% of 310,000 active;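 further: Gal4-VP16 expression switched on by copper sulfate through the metallothionein promoter; potency means the concentration at half of the fitted maximal effect; on the % scale 0 is the no-effect control and ±100 the full control effect; nearly all actives have a fitted effect of over 50% in size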
MBNL1 CUG block: blocks human MBNL1 binding to CUG repeat RNA; Q9NR56; TR-FRET MBNL1-His/biotin-(CUG)12 binding, 665/545 ratio; Potency, µM (series often up to 57.5 µM), without a hit: top-dose activity change, negative = inhibition, actives largely listed as inhibitors; 0.036% of 280,000 active; AID 2675; active means well fitted inhibition curve with a large enough effect in the signal ratio, with a control signal flat, not every such curve was filed as active; inconclusive means small, poorly fitted or top-dose-only effect, or effect the other way, or a change in a side signal; inactive means no such curve, though single readings can be large or run the other way; the % refers to the signal ratio; further: potency means the concentration at half of the fitted maximal effect; on the % scale 0 is the no-effect control and ±100 the full control effect
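MBNL1-His + Biotin-(CUG)12, cpd titration 92 nM–58 uM; Tb anti-His Ab 0.055 ng/ul, SA-XL665 5 nM (final); 60 min RT; ratiometric 665/545 nm, Ex 340 nm; normalized to buffer and full-complex controls.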
RORg inh: blocks mouse ROR gamma transcriptional activity. Drosophila S2 Gal4-RORgamma UAS-luciferase reporter, 20 h. Potency, µM (titrated, usually from 53.6 µM), without a hit: top-dose activity change, negative = inhibition, actives largely listed as inhibitors. 5.4% of 310,000 active. AID 2551; further: potency means the concentration at half of the fitted maximal effect; on the % scale 0 is the no-effect control and ±100 the full control effect; nearly all actives have a fitted effect of over 60% in size
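Stable Schneider cell line, Gal4 DNA-binding domain fused to ROR gamma, UAS-luciferase. Cmpd 1 hr RT → CuSO4 700 uM final → 20 hr RT → luciferase reagent 10 min → luminescence.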
CtBP-E1A inh: inhibitors of CtBP/E1A interaction. AID 651724. 0.49% of 340,000 active. activity change, % (test concentration not listed). AlphaScreen GST-E1A/His-CtBP binding, 1536-well; stronger effect = lower value; in the data active means activity change below about -65%; inconclusive means mostly about -30% to -63%; further: on the % scale 0 is the no-effect control and ±100 the full control effect
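Protein mix (5X: 125 nM each GST-E1A, His-CtBP) was incubated with pinned compound 2 h at 37 deg C in dark, in 50 mM Tris pH 8.0 buffer with 300 mM NaCl. Glutathione donor and nickel acceptor beads followed; AlphaScreen signal read after 1 h.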
CBFb RUNX1 block: inhibitors of human CBF-beta and RUNX1 interaction | Q01196+Q13951 | AlphaScreen CBFb-His/RUNX1-biotin binding, biochemical | Potency, µM (highest dose often 59.8 µM), without a hit: top-dose activity, negative = inhibition, actives largely listed as inhibitors | 230,000 tested, under 10 active; further: % of control where 0% means no effect
Target sequence (Q01196 whole entry, looked up): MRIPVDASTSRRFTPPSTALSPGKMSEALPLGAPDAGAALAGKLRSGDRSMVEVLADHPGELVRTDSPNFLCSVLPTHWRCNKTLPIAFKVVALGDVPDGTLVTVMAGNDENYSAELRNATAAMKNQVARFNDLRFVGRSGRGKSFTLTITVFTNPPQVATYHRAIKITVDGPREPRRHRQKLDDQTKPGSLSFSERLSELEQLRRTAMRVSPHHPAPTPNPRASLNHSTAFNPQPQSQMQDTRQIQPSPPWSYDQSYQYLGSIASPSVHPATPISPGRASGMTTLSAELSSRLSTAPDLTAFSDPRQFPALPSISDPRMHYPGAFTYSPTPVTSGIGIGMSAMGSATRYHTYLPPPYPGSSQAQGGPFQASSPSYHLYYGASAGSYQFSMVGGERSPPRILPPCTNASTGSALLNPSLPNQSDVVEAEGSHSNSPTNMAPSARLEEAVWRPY
Target sequence (Q13951 whole entry, looked up): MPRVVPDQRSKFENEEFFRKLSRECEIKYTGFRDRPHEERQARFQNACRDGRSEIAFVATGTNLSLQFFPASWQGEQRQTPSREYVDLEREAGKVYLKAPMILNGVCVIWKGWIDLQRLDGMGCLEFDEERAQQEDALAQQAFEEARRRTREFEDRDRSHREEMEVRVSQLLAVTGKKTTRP
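AlphaScreen binding: CBFb-His and RUNX1-biotin (30 nM each) preincubated 20 min, compound added for 15 min, then nickel and streptavidin beads for 90 min, all at room temperature. Disruption of the interaction by any mechanism counts as activity.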
Starred values were filed as active, the others as inactive; ? = inconclusive; / = no result shown; [ ] = dose if it differs, or a comment. Unless noted, the call rests on the fitted dose curve; in most records, active means well fitted curve in the direction sought with a large enough effect; inconclusive means small, poorly fitted or top-dose-only effect, or another doubt; inactive means no such curve, though single readings can be large; an effect the other way counts as inactive or inconclusive.

SMILES	Six1-Eya2 inh	Gal4-VP16 FLuc	MBNL1 CUG block	RORg inh	CtBP-E1A inh	CBFb RUNX1 block
NC(COCc1ccccc1)c1csc(Nc2cc(NCCCO)ncn2)n1 (centres undefined)	-86*	/	/	/	-86*	/
COc1cc(C(=O)Nc2nc(-c3cc(C)ccc3C)c(C)s2)ccc1OCC(=O)Nc1ccc(F)cc1	-1	4%	26%	22%	-7	-6%
CCOc1ccccc1NC(=S)NCc1ccco1	-2	?	-1%	10µM*	-2	-5%
CC(=C\c1ccccc1)/C=C1/SC(=S)N(CCC(=O)Nc2ccccn2)C1=O	/	3%	7%	-14%	/	-8%
CC(C)CCC(C(=O)O)C(C)CC(=O)Nc1ccn(-c2ccccc2)n1 (centres undefined)	2	-16%	4%	18%	8	10%
O=C(CSc1ccc2nnc(-c3cccnc3)n2n1)Nc1cccc(F)c1	-26	2%	2%	-8%	?	/
CC1=CN2C(=N)/C(=C/c3ccc([N+](=O)[O-])o3)C(=O)N=C2S1	?	5µM*	?	11µM*	-25	?
COc1cc(NCCCCCCN)c2ncccc2c1OC	?	/	/	/	-71*	/
CC(=O)NCCNc1ncnc2ccc(-c3ccc4c(c3)OCO4)cc12	/	-3%	/	?	/	/
CCCCN(C)C(=O)c1sc(=O)n(Cc2c(C)noc2C)c1C	2	/	/	/	0	/
CC(C)Oc1ccc(CCC(=O)N/N=C/c2ccc3c(c2)OCO3)cc1	-1	-6%	-5%	-12%	3	/
O=C(CSc1ccc(Cl)cc1)Nc1nnc(-c2cccc([N+](=O)[O-])c2)s1	5	?	?	10µM*	2	4%[2.36 µM]
S=c1[nH]nc(-c2ccncc2)n1Cc1ccco1	0	19%	-13%	8%	2	13%
CC(C)c1ccc(NC(=O)C2CCCN2S(=O)(=O)c2ccccc2F)cc1 (centres undefined)	4	/	/	/	-2	/
COc1ccc(-c2ccc(C(=O)NCc3ccc(C(F)(F)F)cc3)c3occc23)c(C)c1	0	/	/	/	-9	/
C[C@@H]1CN([C@H](C)CO)C(=O)CCCn2nncc2CO[C@H]1CN(C)S(=O)(=O)c1ccc(-n2cccn2)cc1	-14	/	/	/	-19	/
O=[N+]([O-])c1ccc(O)c(/C=N/Nc2nn[nH]n2)c1	-74*	1%	?	?	?	-7%
Cc1onc(-c2c(Cl)cccc2Cl)c1CO/N=C(\C#N)c1c(Cl)cccc1Cl	14	-3%	/	15%	13	?
Cc1ccc(-c2nc3sc(C(N)=O)c(N)c3c3c2CCCC3)cc1	-4	-2%	71%	-43%	9	5%
COc1ccc(/C=C/C(=O)Oc2ccc(C)cc2)cc1	-2	?	7%	?	-70*	/
Cc1cc(C(=O)CN2C(=O)C3CC=CCC3C2=O)c(C)n1-c1ccccc1 (centres undefined)	-11	13µM*	-7%	?	-4	-10%
CN1CCC(=NNC(=O)CSCc2ccccc2)CC1	-5	-4%	-7%	17%	-15	1%
CO[C@]1(NC(=O)C2SC(=C(C(N)=O)C(=O)O)S2)C(=O)N2C(C(=O)O)=C(CSc3nnnn3C)CS[C@H]21 (some centres undefined)	/	0%[17 µM]	/	11%[2.98 µM]	/	10%[21.7 µM]
CCOC(=O)c1ccc(NC(=O)c2nc[nH]c2C(=O)N[C@@H](C)C(=O)OC(C)(C)C)cc1	1	-4%	-1%	?	5	13%
CC1(C)Cc2ccccc2C(C(=O)c2ccccc2)=N1	-4	3%	3%	7.9µM*	3	/
SMILES	Six1-Eya2 inh	Gal4-VP16 FLuc	MBNL1 CUG block	RORg inh	CtBP-E1A inh	CBFb RUNX1 block
CCc1cc2ccc(OC)cc2nc1SCC(=O)NNC(=O)c1ccco1	-1	-1%	26%	18µM*	-5	-4%
CCCNC(=O)C1(C)CCCN(Cc2ccsc2)C1 (centres undefined)	1	/	/	/	3	/
COc1ccc2cc(-c3cc(C(=O)OCC(=O)Nc4c(C)n(C)n(-c5ccccc5)c4=O)c4ccccc4n3)ccc2c1	13	?	/	7.1µM*	1	6%
CCCC1O[C@@H]2C[C@H]3[C@@H]4CCC5=CC(=O)C=C[C@]5(C)[C@H]4[C@@H](O)C[C@]3(C)[C@]2(C(=O)CO)O1 (some centres undefined)	-4	4%	-9%	13µM*	1	-15%
COc1cc(CNC(=O)CCn2nc(C)c3c(C)n(-c4ccccc4)nc3c2=O)cc(OC)c1OC	1	-6%	-1%	-6%	0	/
CCN(CC)c1ccc(/C=N/NC(=S)NCc2ccccc2)cc1	-23	4µM*	3%	1.3µM*	-15	-13%
CC(C)c1ccc(/C=C/C(=O)NC(=S)Nc2ccc(CN3CCOCC3)cc2)cc1	-8	5µM*	-2%	2.8µM*	-8	-1%
Cc1ccc(-n2c(C)nnc2SC(C)C(=O)N2CCCC2)cc1 (centres undefined)	0	-12%	0%	-3%	-7	/
COCCN1CN(S(=O)(=O)c2ccccc2)c2nc3ccccc3nc21	-82*	-8%	?	0%	-2	5%
COc1ccc(NC(=O)C(=O)Nc2cccc3cccnc23)c(OC)c1	7	2.5µM*	1%	1.4µM*	/	/
CC(C)(C)Nc1nc(Cl)nc(NC(C)(C)C)n1	0	-6%	/	-14%	-14	-7%
COc1ccc2ccccc2c1/C=N/NC(=O)c1sc(N)c(C#N)c1C	-7	?	/	?	-2	-9%
C=C1c2nc3ccccc3n2C=C(c2ccc(C)cc2)N1c1ccccc1	12	/	/	/	-9	/
O=C(/C=C/c1ccco1)Oc1ccc(C(=S)N2CCOCC2)cc1	-89*	-2%	?	4%	-93*	-4%
NC(=S)N/N=C\c1c2ccccc2cc2ccccc12	-11	?	?	-146%	-3	-1%
COc1cc2[nH]c(=O)n(CCCCCC(=O)N3CC=C(c4ccccc4)CC3)c(=O)c2cc1OC	?	-24%	2%	22%	-93*	-1%
COc1ccc(NC(=O)CN2C(=O)NC(C)(c3ccccc3)C2=O)cc1Cl (centres undefined)	8	-5%	-2%	10%	-2	/
COc1ccc(S(=O)(=O)N2CCOCC2)cc1NC(=O)CSc1nnc2n1CCCCC2	1	/	/	/	-1	/
CC[C@H](C)[C@H](NC(=O)[C@H](Cc1ccc(O)cc1)NC(=O)[C@@H](NC(=O)[C@H](CCCN=C(N)N)NC(=O)[C@@H](N)CC(=O)O)C(C)C)C(=O)N[C@@H](Cc1ccc(N)cc1)C(=O)N1CCC[C@H]1C(=O)N[C@@H](Cc1ccccc1)C(=O)O	/	-8%	/	-18%	/	19%
COc1ccc(NC(=S)N2CCN(Cc3ccc(C)cc3)CC2)cc1	-12	-4%	0%	?	7	-5%
Cc1ccc(N=Nc2c(O)[nH]c3ccc(F)cc23)cc1	-5	-1%	/	-3%	0	7%
